According to PubChem BioAssay (Tox21):
Inconclusive results are not listed. Active and inactive are the calls of the source. Unless noted, calls come from the whole dose curve; as a rule, active = well fitted curve in the direction sought with a large enough effect in the repeat runs; inconclusive = weak or mixed curves; inactive = no such curve, though single readings can be large; an effect the other way counts as inactive or inconclusive.

Assays:
[1] = qHTS assay for small molecule agonists of the p53 signaling pathway (AID 651631; calls by dose curve; note: nearly all actives have a fitted effect of over 15% in size; note: potency is the fitted concentration of half-maximal effect)
Outline: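 HCT-116 cells carrying a stable p53 response element–beta-lactamase reporter were plated, rested 5 h at 37 °C, then exposed to compound in DMSO for 16 h at 37 °C; reporter activity was read as FRET substrate fluorescence after 2 h at room temperature.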

[2] = qHTS assay for small molecules that induce genotoxicity in human embryonic kidney cells expressing luciferase-tagged ATAD5 (AID 651632); note: nearly all actives have a fitted effect of over 15% in size; note: potency is the fitted concentration of half-maximal effect
Outline: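 A rise in luciferase signal from ATAD5-tagged HEK293T cells marks genetic stress. Cells were exposed to compounds for 16 hr at 37C, 5% CO2, then luciferase was quantified after a 30 min room-temperature incubation with Amplite.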

[3] = qHTS assay for small molecule agonists of the p53 signaling pathway - cell viability (AID 651633; calls by dose curve; note: series mostly up to about 83 µM; nearly all actives have a fitted effect of over 30% in size)
Outline: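 p53RE-bla cells were treated with compound for 16 hours at 37 C. Cytotoxicity was then measured as CellTiter-Glo luminescence after 30 min at room temperature.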

[4] = qHTS assay for small molecules that induce genotoxicity in human embryonic kidney cells expressing luciferase-tagged ATAD5 - cell viability (AID 651634; calls by dose curve; note: nearly all actives have a fitted effect of over 25% in size; note: potency is the fitted concentration of half-maximal effect)
Outline: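 Cytotoxicity counter-readout: after 15.5 hr compound treatment at 37C, live-cell protease activity in ATAD5-luciferase HEK293T cells measured by CellTiter-Fluor fluorescence, 30 min development at 37C.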

[5] = qHTS assay for small molecule disruptors of the mitochondrial membrane potential - cell viability (AID 720634; calls by dose curve;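 note: human HepG2 liver cancer cells; series mostly up to about 83 µM; nearly all actives have a fitted effect of over 20% in size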)
Outline: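 Cytotoxicity was quantified from ATP content by CellTiter-Glo luminescence in the same wells as the MMP dye read-out. HepG2 (2,000 cells/well) were plated overnight and exposed to compounds for 1 hr at 37 C.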

[6] = qHTS assay for small molecule disruptors of the mitochondrial membrane potential (AID 720635); note: potency is the fitted concentration of half-maximal effect
Outline: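 HepG2 cells exposed to compound 1 hr at 37C, then Mito-MPS dye 30 min. Ratio read of aggregate (540/590 nm) versus monomer (490/535 nm) fluorescence.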

[7] = qHTS assay to test for compound auto fluorescence at 590 nm (red) in HepG2 cells (AID 720674)
Outline: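 HepG2 cells, 2,000 per well in MEM with 10% FBS, attached overnight at 37 C, then got 23 nL compound or DMSO. After 1 hr at 37 C, 5% CO2, red fluorescence was read at 540/590 nm against Rose Bengal sodium as reference.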

[8] = qHTS assay to test for compound auto fluorescence at 535 nm (green) in HepG2 cells (AID 720675)
[9] = qHTS assay to test for compound auto fluorescence at 460 nm (blue) in HEK293 cells (AID 720678)
Outline: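 HEK293, 2,000 cells/well, 10% dialyzed FBS; attach 4-5 hr 37C; pin compound or DMSO; o/n 37C/5% CO2; fluorescence 405/460 nm; triamterene-equivalent units.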

[10] = qHTS assay to test for compound auto fluorescence at 535 nm (green) in HEK293 cells (AID 720680)
[11] = qHTS assay to test for compound auto fluorescence at 535 nm (green) in HEK293 cell free culture (AID 720682)
Outline: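 Read-out: 485/535 nm fluorescence intensity, calibrated against fluorescein. Medium only (DMEM + 10% FBS, no cells); test compound or DMSO vehicle added by pintool before plate reading.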

[12] = qHTS assay to test for compound auto fluorescence at 590 nm (red) in HEK293 cell free culture (AID 720683)
Outline: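 Cell-free wells of DMEM with 10% FBS received compound, and intrinsic fluorescence was read at excitation/emission 540/590 nm. Values expressed as equivalence to Rose Bengal sodium.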

[13] = qHTS assay to test for compound auto fluorescence at 590 nm (red) in HepG2 cell free culture (AID 720684)
Outline: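 Rose Bengal sodium served as the reference for red signal. Test compounds were dispensed into serum-containing MEM (10% FBS) without cells, and plates were read at 540/590 nm.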

[14] = qHTS assay to test for compound auto fluorescence at 460 nm (blue) in HepG2 cell free culture (AID 720685)
Outline: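 Cell-free plates of MEM plus 10% FBS received 23 nL compound or DMSO vehicle; blue-channel (405/460 nm) intensity scored against triamterene as reference fluorophore.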

[15] = qHTS assay to test for compound auto fluorescence at 535 nm (green) in HepG2 cell free culture (AID 720686)
[16] = qHTS assay to test for compound auto fluorescence at 460 nm (blue) in HepG2 cells (AID 720687)
Outline: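 HepG2 cells in MEM with 10% FBS, attached overnight at 37 C, were exposed to compound or DMSO for 1 hr at 37 C, 5% CO2. Blue fluorescence was read at 405/460 nm, with triamterene as reference fluorophore.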

[17] = biological target: Glucocorticoid receptor (Homo sapiens) (UniProt P04150); assay: qHTS assay to identify small molecule agonists of the glucocorticoid receptor (GR) signaling pathway (AID 720691; active = well fitted activation curve with a large enough effect in the signal ratio in the repeat runs, not every such curve was filed as active; the % refers to the signal ratio)
Outline: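 Agonist-mode qHTS in HeLa cells stably expressing a glucocorticoid-response-element beta-lactamase reporter. Fluorescence intensity read with FRET substrate (2 h, room temperature) after 18 h compound treatment at 37 C.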

[18] = biological target: Glucocorticoid receptor (Homo sapiens) (UniProt P04150); assay: qHTS assay to identify small molecule antagonists of the glucocorticoid receptor (GR) signaling pathway (AID 720692; active = well fitted inhibition curve with a large enough effect in the signal ratio in the repeat runs, not every such curve was filed as active; the % refers to the signal ratio)
Outline: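 Inhibition of dexamethasone-driven (5 nM final) beta-lactamase expression was measured in GRE-reporter HeLa cells over 18 h at 37C. Fluorescence was read after 2 h with the B/G FRET substrate at room temperature.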

[19] = qHTS assay to test for compound auto fluorescence at 590 nm (red) in HEK293 cells (AID 720679)
Outline: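 Intensity at 540nm excitation and 590nm emission is reported as Rose Bengal sodium-equivalent autofluorescence. Measurements followed overnight exposure (37C, 5% CO2) of HEK293 cells, 2,000 per well, to 23 nL compound.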

[20] = qHTS assay to test for compound auto fluorescence at 460 nm (blue) in HEK293 cell free culture (AID 720681)
Outline: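 Compounds were added to cell-free DMEM with 10% FBS and fluorescence read directly. The blue channel used 405 nm excitation and 460 nm emission, with triamterene as the reference fluorophore.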
% is set by controls: 0 for no effect and ±100 for the full control effect.

Sequence of Glucocorticoid receptor (Homo sapiens) (P04150 whole entry, looked up): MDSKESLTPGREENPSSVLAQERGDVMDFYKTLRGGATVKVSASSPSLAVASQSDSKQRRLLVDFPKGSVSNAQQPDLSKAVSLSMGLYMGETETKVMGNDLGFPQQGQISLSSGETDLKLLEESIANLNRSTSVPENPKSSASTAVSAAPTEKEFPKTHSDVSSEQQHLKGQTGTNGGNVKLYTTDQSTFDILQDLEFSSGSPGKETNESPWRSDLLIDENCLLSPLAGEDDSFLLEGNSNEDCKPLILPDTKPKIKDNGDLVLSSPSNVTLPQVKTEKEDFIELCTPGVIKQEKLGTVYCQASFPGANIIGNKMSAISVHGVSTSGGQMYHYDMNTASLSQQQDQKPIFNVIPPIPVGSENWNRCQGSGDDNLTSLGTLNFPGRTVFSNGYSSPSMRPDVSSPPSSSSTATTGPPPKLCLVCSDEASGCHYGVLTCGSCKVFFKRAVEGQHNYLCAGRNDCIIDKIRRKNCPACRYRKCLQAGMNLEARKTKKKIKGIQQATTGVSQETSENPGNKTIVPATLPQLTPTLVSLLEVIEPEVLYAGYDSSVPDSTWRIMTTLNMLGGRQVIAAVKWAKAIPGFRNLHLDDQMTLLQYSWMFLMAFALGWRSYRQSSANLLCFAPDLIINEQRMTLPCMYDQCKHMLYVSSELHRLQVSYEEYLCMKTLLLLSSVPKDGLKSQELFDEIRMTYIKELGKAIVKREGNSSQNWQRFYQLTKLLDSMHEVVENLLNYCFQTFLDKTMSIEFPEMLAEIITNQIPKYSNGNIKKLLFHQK

CC1CC(O)CC(C)(C)C1 (stereo not given)
inactive: Potency [1] | Potency [2] | Potency [3] | Potency [4] | Potency [5] | Potency [6] | outcome [7] | outcome [8] | Potency [9] | outcome [10] | outcome [11] | outcome [12] | outcome [13] | Potency [14] | outcome [15] | Potency [16] | Potency [17] | Potency [18]

CCC(C)(O)CCC=C(C)C (stereo not given)
inactive: Potency [1] | Potency [2] | Potency [3] | Potency [4] | Potency [5] | Potency [6] | outcome [7] | outcome [8] | Potency [9] | outcome [19] | outcome [10] | Potency [20] | outcome [11] | outcome [12] | outcome [13] | Potency [14] | Potency [17] | Potency [18]

CCCCCCCCCOC(C)=O
inactive: Potency [1] | Potency [2] | Potency [3] | Potency [4] | Potency [5] | Potency [6] | outcome [7] | outcome [8] | Potency [9] | outcome [19] | outcome [10] | Potency [20] | outcome [11] | outcome [12] | outcome [13] | Potency [14] | outcome [15] | Potency [16] | Potency [17] | Potency [18]

CC#N
inactive: Potency [1] | Potency [2] | Potency [3] | Potency [4] | Potency [5] | Potency [6] | outcome [7] | outcome [8] | Potency [9] | outcome [19] | outcome [10] | outcome [11] | outcome [12] | outcome [13] | Potency [14] | outcome [15] | Potency [16] | Potency [17] | Potency [18]

CC1(C)C2=CCCC(C)(C)[C@]23CC[C@H]1C3
inactive: Potency [1] | Potency [2] | Potency [3] | Potency [4] | Potency [5] | Potency [6] | outcome [7] | Potency [9] | outcome [19] | Potency [20] | outcome [11] | outcome [12] | outcome [13] | Potency [14] | outcome [15] | Potency [16] | Potency [17] | Potency [18]

COc1ccc(C(=O)c2cccc(O)c2)c(OC)c1
inactive: Potency [1] | Potency [2] | Potency [3] | Potency [4] | Potency [5] | outcome [7] | outcome [8] | Potency [9] | outcome [19] | outcome [10] | outcome [11] | outcome [12] | outcome [13] | Potency [14] | outcome [15] | Potency [17]
active: Potency [6] 30600 nM

COC(=O)Nc1nc2ccc(C(=O)c3cccs3)cc2[nH]1
active: Potency [1] 133 nM | Potency [2] 2370 nM | Potency [4] 133 nM | Potency [6] 2370 nM
inactive: Potency [3] | Potency [5] | outcome [7] | outcome [8] | Potency [9] | outcome [19] | outcome [10] | Potency [20] | outcome [11] | outcome [12] | outcome [13] | Potency [14] | outcome [15] | Potency [16]

O=C(Nc1ccc([N+](=O)[O-])cc1)Nc1ccc([N+](=O)[O-])cc1
inactive: Potency [1] | Potency [2] | Potency [3] | Potency [4] | Potency [5] | outcome [7] | outcome [8] | Potency [9] | outcome [19] | Potency [20] | outcome [11] | outcome [12] | outcome [13] | Potency [14] | outcome [15] | Potency [16] | Potency [17]
active: Potency [6] 422 nM

C[N+](C)(C)CCOC(N)=O
inactive: Potency [1] | Potency [2] | Potency [3] | Potency [4] | Potency [5] | Potency [6] | outcome [7] | outcome [8] | Potency [9] | outcome [10] | outcome [11] | outcome [12] | outcome [13] | Potency [14] | outcome [15] | Potency [16]

CCC(=O)OC/C=C/c1ccccc1
inactive: Potency [1] | Potency [2] | Potency [3] | Potency [4] | Potency [5] | Potency [6] | outcome [7] | outcome [8] | Potency [9] | outcome [19] | outcome [10] | Potency [20] | outcome [11] | outcome [12] | outcome [13] | Potency [14] | outcome [15] | Potency [16] | Potency [17] | Potency [18]

CCCCCCCCSCCO
inactive: Potency [1] | Potency [2] | Potency [3] | Potency [4] | Potency [5] | outcome [7] | outcome [8] | Potency [9] | outcome [19] | outcome [10] | Potency [20] | outcome [11] | outcome [12] | outcome [13] | Potency [14] | outcome [15] | Potency [16] | Potency [17] | Potency [18]
active: Potency [6] 24300 nM

COc1cc2[nH]c(=O)[nH]c(=O)c2cc1OC
inactive: Potency [1] | Potency [2] | Potency [3] | Potency [4] | Potency [5] | fluorescence, relative to Rose Bengal [7] 0.0405% [at 18.6 µM] | fluorescence, % of fluorescein control [8] -0.0154% [at 18.6 µM] | fluorescence, % of triamterene [9] -0.031% [at 18.6 µM] | fluorescence, % of fluorescent control [19] -0.538% [at 18.6 µM] | fluorescence, % of fluorescein [10] 0.0875% [at 18.6 µM] | fluorescence, % of fluorescent control [20] 0.0899% [at 18.6 µM] | activity change [11] 0.0939% [at 18.6 µM] | fluorescence, % of fluorescent control [12] 0.224% [at 18.6 µM] | fluorescence, % of Rose Bengal [13] 0.0628% [at 18.6 µM] | fluorescence, % of fluorescent control [14] -0.0173% [at 18.6 µM] | fluorescence, % of fluorescein control [15] -0.0155% [at 18.6 µM] | fluorescence, % of fluorescent control [16] 0.0151% [at 18.6 µM]

CO[C@H]1O[C@H](CO)[C@@H](O)[C@H](O)[C@H]1O
inactive: Potency [1] | Potency [2] | Potency [3] | Potency [4] | Potency [5] | Potency [6] | outcome [7] | Potency [9] | outcome [19] | outcome [10] | Potency [20] | outcome [11] | outcome [12] | Potency [14] | outcome [15] | Potency [16]
